The results in this text go back to PubChem BioAssay (NCATS).

Records with an inconclusive call do not appear. A number with no mark means an inactive call. The call rests on the fitted dose curve; in most records, active means well fitted inhibition curve with a large enough effect; inconclusive means small, poorly fitted or top-dose-only effect; inactive means flat fitted curve, though single readings scatter.

The first assay relates to CP305. The assay is described as follows: qHTS profiling for inhibitors of Plasmodium falciparum proliferation (AID 504749).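 Further: 0% = DMSO vehicle and full inhibition = artemisinin control; nearly all actives have a fitted effect of over 60% in size.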 Particulars: P. falciparum in erythrocytes, SYBR Green DNA, 72 h; series mostly up to 28.7 µM; activity, negative = inhibition: at the top concentration. A digest of the protocol:
(§1)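 Infected RBCs, 0.3% parasitemia/2.5% Hct final; cpd 72 h, 37 C, 5% CO2; lysis buffer with saponin/triton/SYBR Green I, o/n RT dark; FI 485/535; norm. to artemisinin (0.29 uM) and DMSO.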
`C#C[C@]1(O)CC[C@H]2[C@@H]3CCc4cc(OC)ccc4[C@H]3CC[C@@]21C`: the “activity, negative = inhibition” value was 1.41%.

For `Cc1cc(C)cc(OCC2CNC(=O)O2)c1` (stereo not drawn), the “activity, negative = inhibition” value was -3.96%.

Turning to `Cc1cc(NS(=O)(=O)c2ccc(N)cc2)nc(C)n1`, the “activity, negative = inhibition” value was 11.4%.

On to `FC(F)(F)C(F)(F)C(F)(F)C(F)(F)C(F)(F)C(F)(F)C(F)(F)C(F)(F)Br`, for which the “activity, negative = inhibition” value is 3.73%.

On to `CC(=O)NC(=O)c1ccccc1O`, for which the “activity, negative = inhibition” value is -4.96%.

Take `O=C(O)C(Cc1cc(I)c(O)c(I)c1)c1ccccc1` (stereo not drawn): the “activity, negative = inhibition” value was -2.74%.

With `O=C(O)c1ccc(S(=O)(=O)N(Cl)Cl)cc1`, the “activity, negative = inhibition” value was -4.11%.

Turning to `CC(=O)Nc1ccc(OCC(O)CNC(C)C)cc1` (stereo not drawn), the “activity, negative = inhibition” value was -5.03%.

Take `O=S(=O)(O)c1ccc(O)cc1`: the “activity, negative = inhibition” value was 0.533%.

As for `C=C[C@@]1(C)CC(=O)[C@]2(O)[C@@]3(C)[C@@H](O)CCC(C)(C)[C@@H]3[C@H](O)[C@H](OC(C)=O)[C@@]2(C)O1`, the “activity, negative = inhibition” value was 0.1%.

Turning to `CCC1Nc2cc(Cl)c(S(N)(=O)=O)cc2S(=O)(=O)N1` (stereo not drawn), the “activity, negative = inhibition” value was 0.39%.

Regarding `CC(=O)OCC(=O)[C@H]1CC[C@H]2[C@@H]3CCC4=CC(=O)CC[C@]4(C)[C@H]3CC[C@]12C`, the “activity, negative = inhibition” value was -5.37%.

Turning to `CC(C)Nc1cccnc1N1CCN(C(=O)c2cc3cc(NS(C)(=O)=O)ccc3[nH]2)CC1`, the “activity, negative = inhibition” value was -4.13%.

For `COc1cc(C(=O)NCc2ccc(OCCN(C)C)cc2)cc(OC)c1OC`, the “activity, negative = inhibition” value is -2.4% [at 12.8 µM].

Take `Nc1ccc(C(=O)NCC(=O)O)cc1`: the “activity, negative = inhibition” value was 0.119% [at 12.8 µM].

With `CCC(CC)(CC(=O)Nc1cccc(/C=C/c2nc(C3CCC3)cs2)c1)C(=O)O`, the “activity, negative = inhibition” value was -2.62%.

In the case of `CCCCCCCCCCCCCCCC(=O)O`, the “activity, negative = inhibition” value is -0.216%.

Regarding `Nc1nc(N)c(-c2ccccc2)s1`, the “activity, negative = inhibition” value was -1.86%.

As to `COc1ccc(C(=O)c2ccccc2O)c(O)c1`, the “activity, negative = inhibition” value is 6.46% [at 12.8 µM].

Take `C#C[C@]1(OC(C)=O)CC[C@H]2[C@@H]3CCC4=C/C(=N/O)CC[C@@H]4[C@H]3CC[C@@]21CC`: the “activity, negative = inhibition” value was -8.04%.

For the compound `CCNC(=O)/C=C/c1cccc(Br)c1`, the “activity, negative = inhibition” value is 14.5%.

Regarding `Cc1ccccc1OCC(O)CO` (stereo not drawn), the “activity, negative = inhibition” value was -1.81%.

`CC(=O)NCCCCCC(=O)O`: the “activity, negative = inhibition” value was -13.8%.

`c1ccc(CC2=NCCN2)cc1`: the “activity, negative = inhibition” value is -0.271% [at 12.8 µM].

Take `NS(=O)(=O)Cc1noc2ccccc12`: the “activity, negative = inhibition” value was -6.74%.

Take `CCCN(CCC)S(=O)(=O)c1ccc(C(=O)O)cc1`: the “activity, negative = inhibition” value was 2.38%.

With `O=C(O)P(=O)(O)O`, the “activity, negative = inhibition” value is -1.38%.

As to `CC[C@H](c1ccc(O)cc1)[C@@H](CC)c1ccc(O)cc1`, the “activity, negative = inhibition” value was 0.656% [at 12.8 µM].

On to `CCCCC(CC)COC(=O)/C=C/c1ccc(OC)cc1` (stereo not drawn), for which the “activity, negative = inhibition” value was -3.83%.

With `CCOC(=O)c1ccc(N)cc1`, the “activity, negative = inhibition” value was -0.326% [at 12.8 µM].

With `OCc1ccccn1`, the “activity, negative = inhibition” value is 0.225%.

Regarding `CCCCc1cc2ccccc2c(OCCN(C)C)n1`, the “activity, negative = inhibition” value is -15.6% [at 12.8 µM].

As to `CC(C)Cn1cnc2c1c(=O)n(C)c(=O)n2C`, the “activity, negative = inhibition” value is 0.894%.

For the compound `CCCCNC(=O)NS(=O)(=O)c1ccc(N)cc1`, the “activity, negative = inhibition” value was -0.315%.

`O=C(O)Cc1csc(-c2ccc(Cl)cc2)n1`: the “activity, negative = inhibition” value is -4.68%.

Take `CC(=O)Nc1ncc([N+](=O)[O-])s1`: the “activity, negative = inhibition” value is -7.84%.

`CCOc1cc(OCC)c(C(=O)CCC(=O)O)cc1OCC`: the “activity, negative = inhibition” value was -10.2%.

With `c1ccc(-c2nc[nH]c2-c2ccccc2)cc1`, the “activity, negative = inhibition” value was -8.85%.

With `Cn1c(=O)c2[nH]c(Br)nc2n(C)c1=O`, the “activity, negative = inhibition” value was 3.01%.

The next assay relates to CP315. The assay is described as above. Particulars: P. falciparum in erythrocytes, SYBR Green DNA, 72 h; series mostly up to 28.7 µM; activity, negative = inhibition: at the top concentration. In outline: as §1
`C#C[C@]1(O)CC[C@H]2[C@@H]3CCc4cc(OC)ccc4[C@H]3CC[C@@]21C`: the “activity, negative = inhibition” value was -4.25%.

`Cc1cc(C)cc(OCC2CNC(=O)O2)c1` (stereo not drawn): the “activity, negative = inhibition” value was -0.0893%.

On to `Cc1cc(NS(=O)(=O)c2ccc(N)cc2)nc(C)n1`, for which the “activity, negative = inhibition” value was 0.642%.

Take `FC(F)(F)C(F)(F)C(F)(F)C(F)(F)C(F)(F)C(F)(F)C(F)(F)C(F)(F)Br`: the “activity, negative = inhibition” value was 0.0587%.

`CC(=O)NC(=O)c1ccccc1O`: the “activity, negative = inhibition” value is -2.89%.

Regarding `O=C(O)C(Cc1cc(I)c(O)c(I)c1)c1ccccc1` (stereo not drawn), the “activity, negative = inhibition” value was 1.76%.

As for `O=C(O)c1ccc(S(=O)(=O)N(Cl)Cl)cc1`, the “activity, negative = inhibition” value was -1.23%.

For the compound `CC(=O)Nc1ccc(OCC(O)CNC(C)C)cc1` (stereo not drawn), the “activity, negative = inhibition” value is -1.3%.

On to `O=S(=O)(O)c1ccc(O)cc1`, for which the “activity, negative = inhibition” value is -0.769%.

Consider `C=C[C@@]1(C)CC(=O)[C@]2(O)[C@@]3(C)[C@@H](O)CCC(C)(C)[C@@H]3[C@H](O)[C@H](OC(C)=O)[C@@]2(C)O1`, for which the “activity, negative = inhibition” value was -7.62%.

Turning to `CCC1Nc2cc(Cl)c(S(N)(=O)=O)cc2S(=O)(=O)N1` (stereo not drawn), the “activity, negative = inhibition” value was 0.466%.

For the compound `CC(=O)OCC(=O)[C@H]1CC[C@H]2[C@@H]3CCC4=CC(=O)CC[C@]4(C)[C@H]3CC[C@]12C`, the “activity, negative = inhibition” value was -2.37%.

In the case of `CC(C)Nc1cccnc1N1CCN(C(=O)c2cc3cc(NS(C)(=O)=O)ccc3[nH]2)CC1`, the “activity, negative = inhibition” value is 0.121%.

As to `COc1cc(C(=O)NCc2ccc(OCCN(C)C)cc2)cc(OC)c1OC`, the “activity, negative = inhibition” value is 1.44% [at 12.8 µM].

`Nc1ccc(C(=O)NCC(=O)O)cc1`: the “activity, negative = inhibition” value was 3.27% [at 12.8 µM].

For `CCC(CC)(CC(=O)Nc1cccc(/C=C/c2nc(C3CCC3)cs2)c1)C(=O)O`, the “activity, negative = inhibition” value is -8.09%.

On to `CCCCCCCCCCCCCCCC(=O)O`, for which the “activity, negative = inhibition” value was -0.0118%.

Turning to `Nc1nc(N)c(-c2ccccc2)s1`, the “activity, negative = inhibition” value is 0.997%.

`COc1ccc(C(=O)c2ccccc2O)c(O)c1`: the “activity, negative = inhibition” value is 3.2% [at 12.8 µM].

Turning to `C#C[C@]1(OC(C)=O)CC[C@H]2[C@@H]3CCC4=C/C(=N/O)CC[C@@H]4[C@H]3CC[C@@]21CC`, the “activity, negative = inhibition” value was -1.61%.

Turning to `CCNC(=O)/C=C/c1cccc(Br)c1`, the “activity, negative = inhibition” value was -6.25%.

As to `Cc1ccccc1OCC(O)CO` (stereo not drawn), the “activity, negative = inhibition” value was -1.85%.

With `CC(=O)NCCCCCC(=O)O`, the “activity, negative = inhibition” value was -8.79%.

As for `c1ccc(CC2=NCCN2)cc1`, the “activity, negative = inhibition” value is -5.28% [at 12.8 µM].

Take `NS(=O)(=O)Cc1noc2ccccc12`: the “activity, negative = inhibition” value was 3.63%.

On to `CCCN(CCC)S(=O)(=O)c1ccc(C(=O)O)cc1`, for which the “activity, negative = inhibition” value is -1.45%.

Take `O=C(O)P(=O)(O)O`: the “activity, negative = inhibition” value is 1.83%.

Take `CC[C@H](c1ccc(O)cc1)[C@@H](CC)c1ccc(O)cc1`: the “activity, negative = inhibition” value is -6.45% [at 12.8 µM].

With `CCCCC(CC)COC(=O)/C=C/c1ccc(OC)cc1` (stereo not drawn), the “activity, negative = inhibition” value is 0.208%.

In the case of `CCOC(=O)c1ccc(N)cc1`, the “activity, negative = inhibition” value was 1.11% [at 12.8 µM].

`OCc1ccccn1`: the “activity, negative = inhibition” value is -3.03%.

Take `CCCCc1cc2ccccc2c(OCCN(C)C)n1`: the “activity, negative = inhibition” value is -12.1% [at 12.8 µM].

In the case of `CC(C)Cn1cnc2c1c(=O)n(C)c(=O)n2C`, the “activity, negative = inhibition” value is -4.44%.

As to `CCCCNC(=O)NS(=O)(=O)c1ccc(N)cc1`, the “activity, negative = inhibition” value was 1.31%.

Turning to `O=C(O)Cc1csc(-c2ccc(Cl)cc2)n1`, the “activity, negative = inhibition” value is 0.0835%.

`CC(=O)Nc1ncc([N+](=O)[O-])s1`: the “activity, negative = inhibition” value is -8.88%.

Turning to `CCOc1cc(OCC)c(C(=O)CCC(=O)O)cc1OCC`, the “activity, negative = inhibition” value is -8.98%.

Consider `c1ccc(-c2nc[nH]c2-c2ccccc2)cc1`, for which the “activity, negative = inhibition” value was -8.42%.

As to `Cn1c(=O)c2[nH]c(Br)nc2n(C)c1=O`, the “activity, negative = inhibition” value was -11.4%.
